Records with an inconclusive call do not appear. Values without a mark were called inactive. Activity calls are given as the source filed them. Calls come from the whole dose curve; as a rule, active = well fitted curve in the direction sought with a large enough effect; inconclusive = small, poorly fitted or top-dose-only effect, or another doubt; inactive = no such curve, though single readings can be large; an effect the other way counts as inactive or inconclusive.
Legend:
[1] = Confirmatory screen GU Rhodamine qHTS for Zika virus inhibitors qHTS (AID 1347157); note: potency is the fitted concentration of half-maximal effect; nearly all actives have a fitted effect of over 70% in size
In short: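 Percent inhibition came from the 15-min rise in Rhodamine110 fluorescence (1.5 microM substrate, ~15% conversion), normalized to no-inhibitor and no-enzyme wells and Hill-fitted. Unlinked protease, 25 nM, pH 8.0 Tris buffer; compounds up to 114 microM, 15-min preincubation.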

[2] = system: Zika virus NS2B-NS3 protease (unlinked complex); test: Primary screen GU Rhodamine qHTS for Zika virus inhibitors: Unlinked NS2B-NS3 protease assay (AID 1347159); note: nearly all actives have a fitted effect of over 60% in size; note: potency is the fitted concentration of half-maximal effect
In short: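 A qHTS format was used, with compound concentrations ranging up to 114 microM. Each compound was preincubated with 25 nM NS2B-NS3 protease, and the substrate was then added at 1.5 microM. Curves were fitted with a 4-parameter Hill model.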

[3] = system: Zika virus NS2B-NS3 protease (linked construct); test: Primary screen NINDS Rhodamine qHTS for Zika virus inhibitors (AID 1347160); note: nearly all actives have a fitted effect of over 55% in size; note: potency is the fitted concentration of half-maximal effect
In short: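 Kinetic fluorescence (Ex 480 nm, Em 540 nm) over 15 min with 1.5 microM Rhodamine110 peptide and 25 nM linked protease.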

[4] = Confirmatory screen NINDS Rhodamine qHTS for Zika virus inhibitors (AID 1347161); note: potency is the fitted concentration of half-maximal effect; nearly all actives have a fitted effect of over 60% in size
In short: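 Enzyme (25 nM, linked NS2B-NS3) was preincubated 15 min with compound in 10 mM Tris-HCl pH 8.0, 0.01% Tween 20. Rhodamine110 substrate (1.5 microM) was then added and fluorescence read at start and after 15 min.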

[5] = system: Zika virus NS2B-NS3 protease (unlinked complex); test: Confirmatory screen GU AMC qHTS for Zika virus inhibitors (AID 1347153);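 note: enzyme at 25 nM with substrate at 10 µM below its Km of 18.3 µM; potency is the fitted concentration of half-maximal effect; nearly all actives have a fitted effect of over 70% in size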
In short: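 Fluorescence change (ex 340/em 450 nm) over 15 min, ~20% substrate conversion, normalized to no-inhibitor and no-enzyme controls, then Hill-fitted. Unlinked protease at 25 nM; AMC peptide 10 µM.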

[6] = system: Zika virus NS2B-NS3 protease (linked construct); test: 384 well plate NINDS Rhodamine confirmatory qHTS for Zika virus inhibitors (AID 1347164);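 note: fluorescence from protease cleavage of Ac-LKRR-rhodamine 110 substrate; nearly all actives have a fitted effect of over 65% in size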; note: potency is the fitted concentration of half-maximal effect
In short: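 Fluorescence at 485/538 nm was measured 25 minutes after adding 10 microM Ac-LKRR-Rd substrate, in the dark at room temperature. The protease (5, 30 or 60 nM final) had been preincubated ~15 minutes with compound; aprotinin as control.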

[7] = ZIKV-mCherry secondary qHTS for Zika virus inhibitors (AID 1347158); note: top concentration of the series differs between compounds
In short: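 Vero, 5,000 cells/well, o/n 37 °C; cpd pin-transferred in DMSO; ZIKV-mCherry MOI 1, 48-72 h 37 °C; 32% PFA stock fix, Hoechst; imaged 10x DAPI/mCherry; mCherry+ threshold 450 RFU; % infection.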

[8] = system: Zika virus NS2B-NS3 protease (linked construct); test: Confirmatory screen NINDS AMC qHTS for Zika virus inhibitors (AID 1347152); note: potency is the fitted concentration of half-maximal effect; nearly all actives have a fitted effect of over 70% in size
In short: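 IC50s from 4-parameter Hill fits of percent inhibition, based on AMC fluorescence gain (340/450 nm) over 15 min with 10 microM Bz-Nle-KRR-AMC. Enzyme: 1 nM linked NS2B-NS3 in Tris-HCl pH 8.0; 15-min compound preincubation.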

[9] = system: Zika virus NS2B-NS3 protease (linked); test: 384 well plate NINDS AMC confirmatory qHTS for Zika virus inhibitors (AID 1347163); note: potency is the fitted concentration of half-maximal effect; nearly all actives have a fitted effect of over 50% in size
In short: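 Linked NS2B-NS3 protease (final 5 nM, 30 nM or 60 nM) was preincubated with compounds (final up to 1 mM) for ~15 minutes. Ac-VKTGKR-AMC substrate (final 30 microM) then reacted for 25 minutes at room temperature in the dark. Fluorescence (ex 355/em 460 nm) was normalized to no-enzyme and no-inhibitor controls.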

O=C(/C=C/c1ccccc1)OC[C@H]1O[C@@H](OC(=O)c2cc(O)c(O)c(O)c2)[C@H](O)[C@@H](O)[C@@H]1O
Potency [1]: 2.15 µM (active) | Potency [2]: 3.98 µM (active) | Potency [3]: inactive | Potency [4]: 3.41 µM (active)

O=C(O)CC1CCC(c2ccc(-c3ccc(Nc4ccc(C(F)(F)F)nc4)cn3)cc2)CC1 (stereo not drawn)
Potency [5]: 44.1 µM (active) | Potency [1]: 4.41 µM (active) | Potency [2]: 6.31 µM (active) | Potency [3]: 10 µM (active) | Potency [4]: 4.41 µM (active) | Potency [6]: inactive

COc1cc(CCCO)ccc1O[C@@H]1O[C@H](CO)[C@@H](O)[C@H](O)[C@H]1O
Potency [1]: 34.3 µM (active) | Potency [2]: inactive | Potency [4]: 34.3 µM (active)

COc1cccc(CNc2ccc(S(=O)(=O)Nc3nc4ccccc4s3)cc2)c1O
Potency [1]: 3.93 µM (active) | Potency [7]: inactive | Potency [2]: 3.55 µM (active) | Potency [3]: 6.31 µM (active) | Potency [4]: 3.93 µM (active)

COc1cc(Nc2ccc([N+](=O)[O-])cc2C(=O)O)cc2ccccc12
Potency [8]: 15.6 µM (active) | Potency [1]: 1.97 µM (active) | Potency [2]: 2.24 µM (active) | Potency [3]: 2.82 µM (active) | Potency [4]: 2.21 µM (active) | Potency [9]: 2.82 µM (active) | Potency [6]: 1.41 µM (active)

CC1(C)CC=C(c2cnc3ccccc3c2)c2cc(C(=O)Nc3ccc(C(=O)O)cc3)ccc21
Potency [8]: 17.5 µM (active) | Potency [5]: 15.6 µM (active) | Potency [1]: 2.78 µM (active) | Potency [2]: 1.78 µM (active) | Potency [3]: 3.16 µM (active) | Potency [4]: 1.97 µM (active) | Potency [6]: inactive

CC(C)CC(c1c(O)c(C=O)c(O)c(C=O)c1O)C1CCC(C)(O)C2CC(C(C)(C)O)CCC12C (stereo not drawn)
Potency [3]: 5.01 µM (active) | Potency [9]: 50.1 µM (active) | Potency [6]: 15.8 µM (active)

CC1(C)CC[C@]2(C(=O)O)CC[C@]3(C)C(=CCC4[C@@]5(C)CC[C@H](O[C@@H]6O[C@H](C(=O)O)[C@@H](O)[C@H](O)[C@H]6O)C(C)(C)C5CC[C@]43C)C2C1 (stereo partly drawn)
Potency [3]: inactive | Potency [6]: 2.24 µM (active)

NC(=O)[C@@H]1CC[C@H](c2ccc(OCc3ccccc3F)cc2)N1
Potency [2]: inactive | Potency [3]: inactive

COc1cc([C@H]2OC[C@](O)(Cc3ccc(O[C@@H]4O[C@H](CO)[C@@H](O)[C@H](O)[C@H]4O)c(OC)c3)[C@@H]2CO)ccc1O
Potency [2]: inactive | Potency [3]: inactive

Nc1ncnc2c1c(COc1cccc(Cl)c1)nn2C1CCOCC1
Potency [2]: inactive | Potency [3]: inactive

O=C(COCC(=O)N1CCN(C(c2ccccc2)c2ccccc2)CC1)Nc1ccc(Cl)cc1C(=O)O
Potency [2]: 11.2 µM (active) | Potency [3]: 12.6 µM (active)

C=C1C(=O)O[C@@H]2C[C@]3(C)[C@@H](CCC(C)=O)[C@@H]3C[C@H]12
Potency [2]: inactive | Potency [3]: inactive

C[C@@H]1C[C@@H](O)[C@@]2(CO)C(CO)=CCC[C@@H]2[C@@]12C[C@@H](c1ccoc1)OC2=O
Potency [2]: inactive | Potency [3]: inactive

CC(NC(=O)c1ccccc1N)C(=O)O (stereo not drawn)
Potency [2]: inactive | Potency [3]: inactive

C[C@@H]1CC[C@]2(C(=O)O[C@@H]3O[C@H](CO[C@@H]4O[C@H](CO)[C@@H](O[C@@H]5O[C@@H](C)[C@H](O)[C@@H](O)[C@H]5O)[C@H](O)[C@H]4O)[C@@H](O)[C@H](O)[C@H]3O)CC[C@]3(C)C(=CCC4[C@@]5(C)C[C@@H](O)[C@H](O)[C@@](C)(CO)C5CC[C@]43C)C2[C@H]1C (stereo partly drawn)
Potency [2]: inactive | Potency [3]: inactive

NC(=O)C(O[C@@H]1O[C@H](CO[C@@H]2O[C@H](CO)[C@@H](O)[C@H](O)[C@H]2O)[C@@H](O)[C@H](O)[C@H]1O)c1ccccc1 (stereo partly drawn)
Potency [2]: inactive | Potency [3]: inactive

O=C(OCC1OC(Oc2ccc(O)cc2COC(=O)C2(O)C(O)CCC(=O)C2OC(=O)C2C=CCC2)C(OC(=O)C2C=CCC2)C(O)C1O)C1C=CCC1 (stereo not drawn)
Potency [2]: inactive | Potency [3]: inactive

Cc1cc(-c2nncc3c(C(C)(C)C)c(OCc4ncnn4C)nn23)no1
Potency [2]: inactive | Potency [3]: inactive

CC(C)=C1C[C@@]2(C)C(=CC1=O)CC[C@@H](O)[C@@H]2C
Potency [2]: inactive | Potency [3]: inactive

COC(=O)C(Cc1ccccc1)NC(=O)c1ccccc1 (stereo not drawn)
Potency [2]: inactive | Potency [3]: inactive

— PubChem BioAssay (NCATS)
